Source: PubChem BioAssay (Tox21)
“And” between values parts separate entries of the source, which are not always exact repeats. Equal entries are not always repeated. Records with an inconclusive call do not appear. A call without a number means that no potency is given here. The source made the active and inactive calls. Calls come from the whole dose curve; as a rule, active = well fitted cell-killing curve with a large enough effect in the repeat runs; inconclusive = weak or mixed curves, or effect the other way; inactive = flat fitted curve, though single readings scatter.

Experiment: qHTS assay to identify small molecule antagonists of the estrogen receptor alpha (ER-alpha) signaling pathway using the BG1 cell line in the presence of 0.1 nM 17-beta-estradiol - cell viability counter screen (AID 1259241); note: nearly all actives have a fitted effect of over 40% in size
Details: VM7Luc4E2 (BG1) viability, CellTiter-Fluor protease, 22 h, 0.1 nM estradiol agonist added; series mostly up to 92.4 µM
Source text: National Center for Advancing Translational Sciences [NCATS]
NIH Chemical Genomics Center [NCGC]
U.S. Environmental Protection Agency [EPA]
National Institutes of Environmental Health Sciences [NIEHS]
National Toxicology Program [NTP]
U.S. Food and Drug Administration [FDA]
Estrogen receptor (ER), a member of the nuclear hormone receptor plays an important role in development, metabolic homeostasis and reproduction. Two subtypes of ER, ER-alpha and ER-beta, have similar expression patterns with some uniqueness in both types. Endocrine disrupting chemicals (EDCs) and their interactions with steroid hormone receptors like ER causes disruption of normal endocrine function. Therefore, it is important to understand the effect of environmental chemicals in ER signaling pathway. For identifying ER antagonists, VM7Luc4E2 cell line was used to screen against Tox21 compound libraries.
VM7Luc4E2 cell line (provided by Denison MS, University of California) endogenously express full-length ER-alpha and is stably transfected with a plasmid containing four estrogen responsive elements (ERE) upstream of a luciferase reporter gene. The current screening for identification of ER-alpha inhibitors against Tox21 compound libraries used lower concentration (0.1 nM) of 17beta-Estradiol as a stimulator. The cytotoxicity of the Tox21 compound libraries against VM7Luc4E2 cell line was tested by measuring live-cell protease activity using CellTiter-Fluor assay in the same wells.
Tox21 Assay Protocol Summary:
VM7Luc4E2 cells were cultured in phenol red free assay medium containing 10% charcoal stripped FBS for 5 days prior to the assay. The cells were dispensed at 4,000 cells/well in 4 uL of assay medium into white wall/solid-bottom 1536-well plates (Corning Life Sciences, Corning, NY) using a Multidrop Combi (ThermoFisher Scientific, Waltham, MA) dispenser. After the assay plates were incubated at 37C and 5% CO2 for 24 hr, 23 nL of compounds dissolved in DMSO, positive controls or DMSO only was transferred to the assay plates by a Pintool station (Kalypsys, San Diego, CA). The transfer of compounds was followed by the addition of 1 uL of 0.1 nM (final concentration) agonist (17beta-Estradiol)/assay medium using a Flying Reagent Dispenser (FRD, Aurora Discovery, San Diego, CA). The plates were incubated at 37C and 5% CO2 for 22 hr. For cytotoxicity assay, 1 uL of CellTiter-Fluor reagent (Promega Corporation, Madison, WI) was added to each well using the FRD and after 30 min incubation at 37C and 5% CO2, The fluorescence intensity was measured using ViewLux plate reader (PerkinElmer, Shelton, CT).
Potency is the fitted concentration of half-maximal effect.

Compound | Potency
CCc1cc(C(N)=S)ccn1 | inactive
COCCOCCOC | inactive
COc1cc2c(c(OC)c1OC)-c1ccc(OC)c(=O)cc1[C@@H](NC(C)=O)CC2 | inactive
c1ccc2[nH]c(-c3cscn3)nc2c1 | inactive
C#C[C@]1(O)CC[C@H]2[C@@H]3CCC4=CC(=O)CC[C@@H]4[C@H]3CC[C@@]21CC | inactive
COc1cc(O)c(C(=O)c2ccccc2)cc1S(=O)(=O)O | inactive
CC(=O)OC/C=C(C)/C=C/C=C(C)/C=C/C1=C(C)CCCC1(C)C | inactive
CCCCOCCOCCOC(C)=O | inactive
CCOCCO | inactive
C[C@]12CC[C@@H]3c4ccc(O)cc4C[C@@H](CCCCCCCCCS(=O)CCCC(F)(F)C(F)(F)F)[C@H]3[C@@H]1CC[C@@H]2O (stereo not given in full) | inactive
CN/C(=C\[N+](=O)[O-])NCCSCc1ccc(CN(C)C)o1 | inactive
Nc1ccc(N=Nc2ccccc2)c(N)n1 | 61.4 µM (active) and 30.6 µM (active)
CCOC(=O)C(C)(C)Oc1ccc(Cl)cc1 | inactive
CCCCC/C(C=O)=C\c1ccccc1 | inactive
CC(=O)Oc1ccccc1C(=O)O | inactive
C#C[C@]1(O)CC[C@H]2[C@@H]3CCc4cc(O)ccc4[C@H]3CC[C@@]21C | inactive
CC1=C(/C=C/C(C)=C/C=C/C(C)=C/C(=O)O)C(C)(C)CCC1 | inactive
O=[N+]([O-])c1ccc(O)cc1 | 56.6 µM (active)
C[C@]12CC[C@@H]3c4ccc(O)cc4CC[C@H]3[C@@H]1CCC2=O | inactive
COc1ccc(C(=O)c2ccccc2)c(O)c1 | inactive

Compound | Potency
CN(C)C=O | inactive
C[C@]12C=CC(=O)C=C1CC[C@@H]1[C@@H]2C(=O)C[C@@]2(C)[C@H]1CC[C@]2(O)C(=O)CO | inactive
CCN1CCCC1=O | inactive
Cc1cnc(NC(=O)C2=C(O)c3ccccc3S(=O)(=O)N2C)s1 | inactive
CC(=O)/C=C/C1=C(C)CCCC1(C)C | inactive
CCCCOC(=O)CCCCCCCCC(=O)OCCCC | inactive
COC(=O)c1ccc(C=O)cc1 | inactive
C=CC(=O)NC(C)(C)CS(=O)(=O)O | inactive
C=CCOC(=O)CC(C)C | inactive
O=C(O)CCCCC1CCSS1 (stereo not given) | inactive
COCC(C)N (stereo not given) | inactive
CC(O)COc1ccccc1 (stereo not given) | inactive
Cc1c(N(C)CS(=O)(=O)O)c(=O)n(-c2ccccc2)n1C | inactive
C/C=C/c1ccc(O)c(OC)c1 | inactive
CC(C)(C)NCC(O)c1ccc(O)c(CO)c1 (stereo not given) | inactive
Cc1cccc(Nc2cc(Cl)nc(SCC(=O)O)n2)c1C | inactive
NC(N)=NC(N)=NCCc1ccccc1 | inactive
COc1ccc(O)cc1 | inactive
CCCCNC(=O)NS(=O)(=O)c1ccc(N)cc1 | inactive
O=C1CCCCCN1 | inactive
